Among all 190,000 compounds or so, about 1,300 (0.68%) were called active. The sample holds actives, similar compounds and a random draw of the others, so the mix is not that of the screen. Rule as the data show it: active = inhibition above about 50%; inactive = the rest.
Biological target: Mannose-6-phosphate isomerase (Homo sapiens) (UniProt P34949)
Test: human PMI inhibitors, high substrate, primary screen, biochemical, fluorescence intensity, high mannose 6-phosphate (AID 1220)
Settings: recombinant PMI enzyme, coupled fluorescence intensity; at 20 µM; active compounds read high

Chain of Mannose-6-phosphate isomerase (Homo sapiens) (P34949 whole entry, looked up): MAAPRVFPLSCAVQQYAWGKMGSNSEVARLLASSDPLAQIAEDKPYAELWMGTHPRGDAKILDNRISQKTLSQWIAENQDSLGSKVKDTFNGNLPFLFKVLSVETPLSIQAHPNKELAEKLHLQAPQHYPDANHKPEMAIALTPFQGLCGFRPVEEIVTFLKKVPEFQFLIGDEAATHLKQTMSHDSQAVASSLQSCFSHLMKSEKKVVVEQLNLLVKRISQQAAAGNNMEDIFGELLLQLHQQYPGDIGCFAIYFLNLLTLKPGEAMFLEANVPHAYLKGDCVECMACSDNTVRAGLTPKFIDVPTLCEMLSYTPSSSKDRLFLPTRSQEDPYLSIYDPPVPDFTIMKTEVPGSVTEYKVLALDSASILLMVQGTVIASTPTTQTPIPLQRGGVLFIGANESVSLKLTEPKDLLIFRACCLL

| Structure (SMILES) | inhibition |
| --- | --- |
| Cc1cc(C)nc(SCc2ccc(C(=O)N/N=C/c3cccc(O)c3O)cc2)n1 | 55% (active) |
| Cc1csc(NC(=O)C2C3C=CC(O3)C2C(=O)O)n1 (centres undefined) | 5% (inactive) |
| COc1ccccc1NC(=S)N1CCN(C(=O)c2ccco2)CC1 | -3% (inactive) |
| N#C/C(=C\c1ccc(N2CCOCC2)cc1)c1ccccc1 | 2.5% (inactive) |
| Clc1ncn(C23CC4CC(CC(C4)C2)C3)n1 | -0.3% (inactive) |
| Cc1ccc(-c2nc(N)sc2C)cc1 | -10.2% (inactive) |
| CCOC(=O)N1CCc2c(sc3c2C(=O)NC(c2ccccc2)N3)C1 (centres undefined) | 60.6% (active) |
| CCOc1cc(N2CCOCC2)c(OCC)cc1NC(=O)CSc1ncn[nH]1 | 53% (active) |
| CCNc1nc(NC(C)C)nc(N(n2cnnc2)S(=O)(=O)c2ccc(C)cc2)n1 | 5.3% (inactive) |
| Cc1ccc(OCCOc2cccc3ccc(C)nc23)c([N+](=O)[O-])c1 | 55% (active) |
| O=C(c1cc2ccccc2o1)N1CCCC1 | -0.3% (inactive) |
| CCc1oc(C(=O)O)cc1CN(CC)CC | 10.9% (inactive) |
| Nc1ccc2c(C(F)(F)F)cc(C(F)(F)F)nc2n1 | 53.7% (active) |
| Brc1ccc2[nH]ncc2c1 | -2.5% (inactive) |
| CCOc1cc(NC(=O)CCl)c(OCC)cc1NC(C)=O | 20.4% (inactive) |
| COCc1ccc(O)c2ncccc12 | 22.6% (inactive) |
| CC(C)c1cccc(C(C)C)c1NC(=O)COC(=O)c1ccc(OCC(=O)Nc2cccc(C(F)(F)F)c2)cc1 | 10.7% (inactive) |
| COc1ccc(CN2CCN(C(=O)c3cc(OC)c(OC)c(OC)c3)CC2)cc1OC | -8.2% (inactive) |
| CC1CN(c2nc3ccccc3cc2-c2ccccc2)CC(C)O1 (centres undefined) | 5.7% (inactive) |
| COc1c(Cl)cc(C(=O)Nc2ccccc2C(=O)O)cc1Cl | 0.7% (inactive) |
| Cc1ccc2nsnc2c1NS(=O)(=O)c1c(C)ccc2nsnc12 | 30.6% (inactive) |
| COc1cccc(C2=NOC(C(=O)NC(C)C)C2)c1 (centres undefined) | 3.6% (inactive) |
| Cc1ccc(NCc2ccccc2)cc1 | 9.2% (inactive) |

| Structure (SMILES) | inhibition |
| --- | --- |
| O=C1/C(=C\c2ccc(-c3ccccc3[N+](=O)[O-])o2)C(c2ccccc2)=NN1c1ccccc1 | -2.3% (inactive) |
| CC(=O)c1cc2c(C)cc(=O)oc2cc1O | 11.3% (inactive) |
| O=C(Cc1ccccc1)NCC(=O)N1CCCCC1 | -8% (inactive) |
| CC(C)OCCCNC(=S)NNC(=O)C(c1ccccc1)c1ccccc1 | -14.8% (inactive) |
| CCN(CC)S(=O)(=O)c1ccc(C(=O)OCn2c(SC)nnc(C)c2=O)cc1 | 12.1% (inactive) |
| Cn1c(CN2CCOCC2)c(C#N)c2ccccc21 | 3% (inactive) |
| Cn1c(=O)c2c(nc(N3CCCC3)n2CC(O)CO)n(C)c1=O (centres undefined) | -12.4% (inactive) |
| Cc1ccc(NC(=S)Nc2ccc3nc(-c4ccccn4)c(-c4ccccn4)nc3c2)cc1C | 63.1% (active) |
| CC(=O)OCCCNc1cc(Sc2ccc(C)cc2)c2nonc2c1[N+](=O)[O-] | 45.7% (inactive) |
| COc1cc(NS(=O)(=O)c2ccc(C)cc2)c2ncccc2c1 | 32.6% (inactive) |
| Cc1c(N=CC=Nc2c(C)n(C)n(-c3ccccc3)c2=O)c(=O)n(-c2ccccc2)n1C | -5.1% (inactive) |
| CCN(CC)P(=O)(Nc1ccc(C)cc1Br)c1ccc(N(C)C)cc1NC(=O)c1ccco1 (centres undefined) | 53% (active) |
| O=C(CNCCC1=CCCCC1)Nc1ccccc1N1CCCCC1 | -0.7% (inactive) |
| COc1ccc(OCC(=O)Nc2cccc3ncccc23)cc1 | 3.4% (inactive) |
| CCCn1c(=O)c2ccccc2n2c(SCC(=O)Nc3cc(C)on3)nnc12 | 0% (inactive) |
| CC1SCCN1S(=O)(=O)c1ccc2ccccc2c1 (centres undefined) | 7.8% (inactive) |
| O=C(C1CCCO1)N(c1ccc(F)cc1)C1C=CS(=O)(=O)C1 (centres undefined) | 52.9% (active) |
| CCOC(=O)c1sc2ncnc(N3CCN(CC)CC3)c2c1C | -2.6% (inactive) |
| CCCCOC(=O)c1ccc(NC(=S)NC(=O)c2c(Cl)cnn2CC)cc1 | 17.1% (inactive) |
| CCCCCn1c(=O)[nH]c2c(c1=O)CCC2 | 4.7% (inactive) |
| Cc1nnc(NC(=O)CSc2nnc(-c3ccc(S(=O)(=O)N4CCCC4)cc3)n2C)s1 | -8.6% (inactive) |
| O=C(CCNc1ccc(Br)cc1)c1cccc([N+](=O)[O-])c1 | 40.5% (inactive) |
| O=C(NCC(=O)N1CCN(S(=O)(=O)c2cccs2)CC1)c1ccc(Cl)cc1 | 5.3% (inactive) |

| Structure (SMILES) | inhibition |
| --- | --- |
| OC(COc1ccc2c(c1)OCO2)CN1CCN(c2ccc(F)cc2)CC1 (centres undefined) | -1% (inactive) |
| COc1ccc(-c2c(C)nn3c(N4CCC(C(=O)NCCN(C)C)CC4)cc(C)nc23)cc1OC | 5.7% (inactive) |
| Nc1ccc2nn(-c3ccccc3)nc2c1 | 57.9% (active) |
| CCOC(=O)C1CCCN(C(=S)NC2CCCCC2)C1 (centres undefined) | 2.4% (inactive) |
| CC1CCCC(C)N1C(=O)CSc1nc2ccccc2s1 (centres undefined) | 0.3% (inactive) |
| Cc1ccccc1NC(=S)NC12CN3CN(CN(C3)C1)C2 | 1.3% (inactive) |
| CC1=CC(=O)C=C(C)C1=NOc1ccccc1[N+](=O)[O-] | 54.8% (active) |
| Cc1cc(F)ccc1NCc1ccccc1[N+](=O)[O-] | 70% (active) |
| COc1ccc(C2=NN(C(=O)CSc3ncccn3)C(c3cccc(OC)c3OC)C2)cc1 (centres undefined) | 0.9% (inactive) |
| CC1=C(C#N)C(=O)NC(=O)/C1=C/c1ccc(-c2ccc(S(N)(=O)=O)cc2)o1 | 18.1% (inactive) |
| COc1ccc(CNC(=O)c2c(N)n(CCCN3CCOCC3)c3nc4ccccc4nc23)cc1 | 20.1% (inactive) |
| COc1ccc(-n2cnc3cc([N+](=O)[O-])ccc32)cc1 | 3.2% (inactive) |
| COc1ccc(CN2CCc3cc(OC)c(OC)cc3C2)cc1O | 4.1% (inactive) |
| Oc1ccc(/C=N\Nc2cc(N3CCOCC3)nc(N3CCOCC3)n2)c(O)c1 | 61.1% (active) |
| CCOc1ccc(N=C(NN)c2ccc3ccccc3n2)cc1 | -57.4% (inactive) |
| c1ccc2c(-n3cccn3)cccc2c1 | -0.8% (inactive) |
| COc1ccc2c(c1)CC/C(=C/c1ccco1)C2=O | 57.4% (active) |
| Cc1ccc(C)c(N=Cc2cc3c(cc2[N+](=O)[O-])OCO3)c1 | 41.6% (inactive) |
| CCC(Sc1nc(C)cc(C)n1)C(=O)Nc1cc(C)on1 (centres undefined) | -8.4% (inactive) |
| CCOC(=O)Cc1c(C)c2c(O)cc(O)cc2oc1=O | 33.5% (inactive) |
| CC(C)CNC(=O)CSc1nc2scc(-c3ccccc3)c2c(=O)[nH]1 | -14.2% (inactive) |
| CCN(CC)c1ccc(C=Nc2ccc(C)cc2C)c(O)c1 | 36.9% (inactive) |
| COC(=O)CN1C(=O)C2(C(C#N)=C(N)Oc3n[nH]c(-c4cccs4)c32)c2ccccc21 (centres undefined) | 7.3% (inactive) |
